High-throughput results: PubChem BioAssay, several laboratories
This is a sample that favours compounds with a hit; in the whole collection about 3.6% have one here.
LGR2 antag: blocks bursicon-induced cAMP signaling via Drosophila LGR2. HEK293 LGR2, CRE-luciferase, bursicon-stimulated, 4 h. AID 720647. 0.35% of 380,000 active. inhibition, % at 9.99 µM;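 active means drop in luminescence signal, shown as inhibition above about 50% in the replicate tests, limit read from the data, passing the limit was not always enough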;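 further: agonist challenge used bursicon conditioned medium at about half maximal strength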
Peg3 prom inh: inhibitors of Peg3 promoter. HeLa PEG-Prom luciferase reporter, luminescence, overnight. inhibition, % at 20 µM. 1.7% of 360,000 active;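 active means inhibition of at least 50% at 20 µM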
KKLEB cytotox: reduces viability of KKLEB cystic fibrosis airway cells; activity change (cytotoxicity), % at 5 µM; KKLEB CF airway cells viability, ATPlite luminescence, overnight; stronger effect = lower value; cells stimulated with P. aeruginosa culture filtrate; 0.36% of 360,000 active; AID 602141;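 active means corrected activity change at or below -50% at 5 µM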
HSP90 refold inh: blocks HSP90-mediated luciferase refolding in reticulocyte lysate; AID 1789; 0.91% of 290,000 active; Rabbit reticulocyte lysate, luciferase refolding luminescence, 3 h; inhibition, % at 5.6 µM;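 active means inhibition above the screen-wide mean plus 3 SD, computed separately per campaign, cut at about 16% in these data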;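 further: 0% = DMSO wells and 100% = 60 µM geldanamycin wells; inhibitors lower the luminescence because luciferase stays unfolded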
Mdm2-MdmX inh: disrupts the human Mdm2-MdmX interaction; SaOS-2 split-luciferase Mdm2/MdmX complementation, luminescence; inhibition, % at 8 µM; 3% of 330,000 active; AID 485346;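 active means inhibition of at least 50% at 8 µM in the primary screen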
CF NFkB block: inhibitors of cystic fibrosis induced NF-kB; KKLEB NF-kB-GFP reporter, PAF-induced, GFP fluorescence overnight; inhibition, % at 5 µM; 0.86% of 360,000 active; AID 588850;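 active means at least 50% inhibition at 5 µM, scaled per plate between neutral and stimulator controls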;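 further: PAF is a Pseudomonas aeruginosa culture filtrate used as stimulus; plate controls were PAF-stimulated DMSO wells for no effect and unstimulated DMSO wells for full effect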
Mdm2-MdmX conf: human Mdm2/MdmX binding inhibition, confirmed | luminescent assay | shares compounds with Mdm2-MdmX inh | AID 489028 | inhibition, % at 8 µM | 55% of 10,000 active; in the data active means inhibition above about 40%
Full FLuc ctr: inhibits full-length luciferase, flagging false Mdm2/MdmX hits; inhibition, % at 8 µM; AID 504607; 77% of 6,200 active; SaOS-2 full-length luciferase counterscreen, luminescence; shares compounds with Mdm2-MdmX inh;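 active means mean inhibition at 8 µM reaching about 37%, which flags the compound as non-specific, limit read from the data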;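 further: p53-null SaOS-2 cells with luciferase driven by a doxycycline-inducible promoter; compound on cells about two nights before reading with doxycycline added after day one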
The depositor's hits bear a star.

How did COc1ccc(NC(=O)N2C[C@H]3[C@@H](c4ccccc42)[C@H](CO)N3C(=O)C2CCCCC2)cc1 do in these assays?
LGR2 antag: -22

Results for O=C(COC(=O)c1ccccc1C(=O)c1ccc(Cl)c([N+](=O)[O-])c1)NC1CC1 ?
LGR2 antag: 105*; Peg3 prom inh: 99*; KKLEB cytotox: -66*; HSP90 refold inh: -5; Mdm2-MdmX inh: 100*; CF NFkB block: 105*; Mdm2-MdmX conf: 96*; Full FLuc ctr: 52*

What do the screens show for `CCn1c(/C=C/c2ccc(O)c(O)c2)nc2ccccc2c1=O`?
LGR2 antag: inconclusive; Peg3 prom inh: -6; KKLEB cytotox: 1; HSP90 refold inh: 4; Mdm2-MdmX inh: 7; CF NFkB block: 8

What do the screens show for `CN1c2ccc(-c3cccc(C#N)c3)cc2[C@H]2[C@H](CCN2S(=O)(=O)c2ccccc2F)[C@H]1CO`?
LGR2 antag: 32

How did COc1cccc(C(=O)N2C[C@H]3[C@@H](c4ccccc42)[C@@H](CO)N3C(=O)NC(C)C)c1 do in these assays?
LGR2 antag: 9

Results for O=C(CCCN1C(=O)/C(=C/c2cccc(Br)c2)SC1=S)N1CCOCC1 ?
LGR2 antag: 7; Peg3 prom inh: 8; KKLEB cytotox: 6; HSP90 refold inh: -1; Mdm2-MdmX inh: 61*; CF NFkB block: 20; Mdm2-MdmX conf: 21

What do the screens show for `Cc1ccc(C2(C)NC(=O)N(CC(=O)Nc3nc(-c4ccccn4)cs3)C2=O)cc1` (stereo unspecified)?
LGR2 antag: -10; Peg3 prom inh: 7; KKLEB cytotox: 2; Mdm2-MdmX inh: 59*; CF NFkB block: -6; Mdm2-MdmX conf: 49*; Full FLuc ctr: 64*

Results for CCOCCCn1c(SCC(=O)Nc2cc(C(C)(C)C)nn2-c2ccccc2)nc2ccccc2c1=O ?
LGR2 antag: 6; Peg3 prom inh: -1; KKLEB cytotox: 0; HSP90 refold inh: -2; Mdm2-MdmX inh: 54*; CF NFkB block: 1; Mdm2-MdmX conf: 8

Results for C=CCn1c(SCC(=O)Nc2cc(C)on2)nc2sc3c(c2c1=O)CCCC3 ?
Peg3 prom inh: 23; KKLEB cytotox: -5; HSP90 refold inh: 2; Mdm2-MdmX inh: 61*; CF NFkB block: 8; Mdm2-MdmX conf: 33

Results for CCc1ccc2nc(N(CCN(C)C)C(=O)/C=C/c3cccs3)sc2c1 ?
Peg3 prom inh: 37; KKLEB cytotox: -22; HSP90 refold inh: 3; Mdm2-MdmX inh: 51*; CF NFkB block: 41; Mdm2-MdmX conf: 21

Results for O=C(C[C@H]1CC[C@H]2[C@@H](COC[C@H](O)CN2S(=O)(=O)c2ccc(F)cc2)O1)NCc1ccc(Cl)c(Cl)c1 ?
LGR2 antag: -19

How did C[C@@H](NC(=O)C[C@@H]1CC[C@H](NC(=O)CN2CCOCC2)[C@H](CO)O1)c1ccccc1 do in these assays?
LGR2 antag: 4

What do the screens show for `COc1ccccc1NC(c1cccnc1)c1ccc2cccnc2c1O` (stereo unspecified)?
Peg3 prom inh: 36; KKLEB cytotox: -20; HSP90 refold inh: 0; Mdm2-MdmX inh: 13; CF NFkB block: 23

Results for Cc1cc(C)n(-c2nnc3n2N=C(c2ccccc2)CS3)n1 ?
Peg3 prom inh: 16; KKLEB cytotox: -6; HSP90 refold inh: 5; Mdm2-MdmX inh: -10; CF NFkB block: 3

How did CC(=O)N1CCN(C(=O)c2cc(C)nc3ccccc23)CC1 do in these assays?
LGR2 antag: 1; Peg3 prom inh: 15; KKLEB cytotox: -7; HSP90 refold inh: 2; Mdm2-MdmX inh: 23; CF NFkB block: 15

What do the screens show for `COc1ccc(NC(=O)c2ccc(NC(=O)c3cccs3)cc2)cc1`?
LGR2 antag: -2; Peg3 prom inh: 19; KKLEB cytotox: -22; HSP90 refold inh: 3; Mdm2-MdmX inh: 67*; CF NFkB block: 15; Mdm2-MdmX conf: 26

What do the screens show for `CC(=O)OCCCNc1cc(Sc2nc3ccccc3s2)c2nonc2c1[N+](=O)[O-]`?
Peg3 prom inh: 105*; KKLEB cytotox: 2; HSP90 refold inh: -1; Mdm2-MdmX inh: 100*; CF NFkB block: 2; Mdm2-MdmX conf: 77*; Full FLuc ctr: 52*

How did CCC(=O)N(C)C[C@@H]1Oc2cc(C#CC(C)(C)O)ccc2S(=O)(=O)N([C@@H](C)CO)C[C@H]1C do in these assays?
LGR2 antag: 8

How did CCOC(=O)C(C)Oc1cccc2c(=O)n(CC(=O)Nc3ccc4c(c3)OCCO4)ccc12 (stereo unspecified) do in these assays?
LGR2 antag: -13; Peg3 prom inh: 13; KKLEB cytotox: -10; HSP90 refold inh: -4; Mdm2-MdmX inh: 48; CF NFkB block: 10

How did CCOC(=O)c1c(C)[nH]c(C(=O)OCC(=O)N2CCc3ccccc32)c1C do in these assays?
Peg3 prom inh: 4; KKLEB cytotox: 1; HSP90 refold inh: 2; Mdm2-MdmX inh: 70*; CF NFkB block: 8; Mdm2-MdmX conf: -10

What do the screens show for `COc1ccc(NC(=O)c2cc(-c3ccccc3)nc3c2c(C)nn3-c2ccccc2)c(OC)c1`?
LGR2 antag: 11; Peg3 prom inh: 17; KKLEB cytotox: -17; HSP90 refold inh: -2; Mdm2-MdmX inh: 54*; CF NFkB block: 0; Mdm2-MdmX conf: 9

Results for Cc1onc(-c2ccccc2Cl)c1C(=O)O/N=C(\N)c1cccc([N+](=O)[O-])c1 ?
LGR2 antag: 15; Peg3 prom inh: 36; KKLEB cytotox: -7; CF NFkB block: -2

What do the screens show for `CC(=O)Nc1ccc(S(=O)(=O)N2CCN(c3cc(C)nc4ccccc34)CC2)cc1`?
Peg3 prom inh: 14; KKLEB cytotox: -7; HSP90 refold inh: -1; Mdm2-MdmX inh: 19; CF NFkB block: 6

What do the screens show for `CCCOc1ccccc1N/C(=N/c1nc(C)cc(C)n1)NC(=O)COc1ccc(OC)cc1`?
Peg3 prom inh: 30; KKLEB cytotox: -21; HSP90 refold inh: 5; Mdm2-MdmX inh: 56*; CF NFkB block: 13; Mdm2-MdmX conf: 19

What do the screens show for `CS(=O)(=O)N(CC(=O)NC1CCCCC1)Cc1ccc(F)cc1`?
LGR2 antag: -9; Peg3 prom inh: -3; KKLEB cytotox: -2; HSP90 refold inh: 0; Mdm2-MdmX inh: 3; CF NFkB block: -11
